Source: PubChem
HCMV antiviral: inhibitors of human cytomegalovirus; activity change, negative = inhibition, % at 57.5 µM; HFF cells, HCMV-luciferase reporter, 72 h; active compounds read low; hit rate 4.5% among 410,000; in the data active = activity change below about -60%; inconclusive = no clear call, values can overlap the other calls; inactive = above about -39%
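HFF cells seeded 16 h at 37C, treated with compounds, infected with luciferase-reporter HCMV at MOI 1 PFU/cell; luciferase read at 72 h post infection, normalized to buffer-only and Salinomycin controls.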
Pf growth 96h: P. falciparum growth inhibition at 96 hour, primary screen for plastid delayed-death inhibitors; Potency, µM (doses to about 28.7 µM), inactives show at the top dose activity change, negative = inhibition, most hits filed as inhibitors; hit rate 6.9% among 320,000; P. falciparum luciferase reporter growth, 96 h; note: potency is the fitted concentration of half-maximal effect
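Infected RBCs, 2% Hct / 0.05% parasitemia final; luciferase-reporter P. falciparum; cpd 96 h, 37 C, 5% CO2; luciferase detection reagent; luminescence.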
Pf growth 48h: inhibits P. falciparum growth in the first generation, 48 h; P. falciparum luciferase growth in erythrocytes, 48 h; hit rate 5.9% among 310,000; Potency, µM (doses to about 28.7 µM), without a hit: at the top dose activity change, negative = inhibition, usual class: inhibitors; note: potency is the fitted concentration of half-maximal effect
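Firefly luciferase activity from engineered P. falciparum reports growth; inhibitors lower the luminescent signal. Cultures contained 2% hematocrit erythrocytes at 0.1% final parasitemia.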
HCV inh: blocks hepatitis C virus | hit rate 3.4% among 340,000 | Potency, µM (top dose mostly 41.8 µM), without a hit: at the highest dose activity change, negative = inhibition, hits mostly inhibitors | Huh7.5.1 HCVcc-Cre infection, luciferase reporter, 44 h | AID 651820; note: potency is the fitted concentration of half-maximal effect
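Antiviral activity was scored by luciferase reporter output from cells infected with HCVcc-Cre (~0.5 moi) in presence of compound, 44 h infection period, cells seeded 1,000/well 4 h prior.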
* marks the source's active call; other numbers are inactive results. Sampled rows, rich in hits. Any-hit rate of the full collection: about 13%. Unless noted, calls come from the whole dose curve; as a rule, active = well fitted inhibition curve with a large enough effect; inconclusive = small, poorly fitted or top-dose-only effect, or another doubt; inactive = no such curve, though single readings can be large or run the other way. % is set by controls: 0 for no effect and ±100 for the full control effect.

For NNC(=O)c1nn(-c2ccc(Cl)cc2)cc1O the results were HCMV antiviral 4.9, Pf growth 96h inconclusive, Pf growth 48h 9.28µM* and HCV inh 4.7%.
`N#C/C(=C/c1ccc(-c2ccc(S(N)(=O)=O)cc2)o1)c1nc2ccccc2s1` gave HCMV antiviral inconclusive, Pf growth 96h 36.3%, Pf growth 48h -17.1% and HCV inh 4.47µM*.
COC(=O)C1C(=O)C2=C(CC1C)NC(C)=C(C(=O)OC(C)C)C2c1ccc(OC)c(O)c1 (centres undefined) was read as HCMV antiviral 71.3, Pf growth 48h inconclusive and HCV inh 0.1%.
CC1Cn2cc(C(=O)Nc3ccccc3C(F)(F)F)c(=O)c3c(Cl)ccc(c32)O1 (centres undefined) was read as HCMV antiviral -32.3, Pf growth 96h 38.7% and Pf growth 48h 1.9%.
Nc1ccc(Oc2cccc(Oc3ccc(N)cc3)c2)cc1 was read as HCMV antiviral -75.8*, Pf growth 96h -29.9%, Pf growth 48h 7.3% and HCV inh -11.1%.
For CCOC(=O)C1=C(C)NC(=O)NC1c1ccc(N(CC)CC)cc1 (centres undefined) the results were HCMV antiviral 5.9, Pf growth 96h inconclusive and HCV inh inconclusive.
For Cc1cccc(-c2nc(CN3CCCC(C(=O)NC4CCCCC4)C3)c(C)o2)c1 (centres undefined) the results were HCMV antiviral -21.4, Pf growth 96h 27.0%, Pf growth 48h inconclusive and HCV inh 31.6µM*.
For O=C(NNC(=O)C1CC1c1ccccc1)c1ccccc1F (centres undefined) the results were HCMV antiviral -22.7, Pf growth 96h inconclusive, Pf growth 48h 6.9% and HCV inh 8.7%.
`CCc1ccc(C2N3CC4(C)CN2CC(c2ccccc2)(C3)C4=O)cc1` (centres undefined) gave HCMV antiviral 8.7.
CCOC(=O)c1cnc(SCCc2ccccc2)nc1N was read as HCMV antiviral 103.3, Pf growth 96h 3.4%, Pf growth 48h 98.3% and HCV inh -17.6%.
CCCCN(CCCC)C(=O)CN(C)S(=O)(=O)c1ccc2c(c1)c(=O)n(C)c(=O)n2C was read as HCMV antiviral -31.0.
COC(=O)c1ccc(COC(=O)c2[nH]c(C)c(C(C)=O)c2C)o1 was read as HCMV antiviral 33.2, Pf growth 96h 12.1%, Pf growth 48h -9.3% and HCV inh 2.24µM*.
Screening CCn1nc(C)c2c(-c3ccccc3)cc(=O)n(C(C)C(=O)NCc3ccc(C)cc3)c21 (centres undefined) returned HCMV antiviral 12.1.
Screening O=C(O)c1cccc2c1NC(C(=O)O)C1CC(Sc3ccccc3[N+](=O)[O-])C(Cl)C21 (centres undefined) returned HCMV antiviral 6.5, Pf growth 96h inconclusive, Pf growth 48h 8.4% and HCV inh -7.8%.
COc1ccccc1/C=N/NC(=O)c1ccccc1Cl was read as HCMV antiviral -16.5, Pf growth 96h -0.3%, Pf growth 48h -3.8% and HCV inh -4.8%.
Screening COC(=O)[C@@]1(Cc2ccc(F)cc2)[C@H]2c3cc(C(=O)N(C)C)n(CCc4ccccn4)c3C[C@H]2CN1C(=O)c1ccccc1 returned HCMV antiviral 9.1, Pf growth 96h 3.29µM*, Pf growth 48h 2.62µM* and HCV inh 14.8%.
For COc1ccccc1NC(=O)c1sc2nc(N3CCOCC3)c3c(c2c1N)CC(C)(C)OC3 the results were HCMV antiviral 8.6.
`COC(=O)c1cnn(-c2ccc(C(=O)Nc3cc(OC)c(OC)c(OC)c3)cc2)c1N` gave HCMV antiviral 3.6.
Screening Cc1ccc(-c2nc(S(=O)(=O)c3ccc(C)cc3)c(N3CCCCC3)o2)cc1 returned HCMV antiviral 20.4.
Screening CC(=O)c1c(C)[nH]c(C(=O)CSc2nnc(C3CCCCC3)n2N)c1C returned HCMV antiviral 41.1, Pf growth 48h 2.08µM* and HCV inh -10.1%.
`Cc1ccc(C)c(N2CCN(C(=O)C3CCN(c4nc(-c5ccc(C(C)C)cc5)no4)CC3)CC2)c1` gave HCMV antiviral -63.2*.
For CC(C)Oc1ccc(-c2cc(C(=O)NCCN3CCOCC3)c3ccccc3n2)cc1 the results were HCMV antiviral 94.6, Pf growth 96h 31.4%, Pf growth 48h 2.33µM* and HCV inh 10µM*.
Screening CCc1ccc(CNC(=O)c2cc(-c3ccc(Br)s3)nc3ccccc23)cc1 returned HCMV antiviral 12.4.
`COCCCNC(=O)C[C@@H]1C[C@@]2(C(=O)OC)CCCCC=C2N(CCC2=CCCCC2)C1=O` gave HCMV antiviral -9.7.
Screening Cc1cc(N2CCCC2)ccc1/C=C1/C(=O)N(C)C(=S)N1C returned HCMV antiviral -38.8, Pf growth 96h 7.2%, Pf growth 48h 0.3% and HCV inh inconclusive.
For C=CCNC(=O)c1cc2c(=O)n3cc(C)ccc3nc2nc1NCC1CCCO1 (centres undefined) the results were Pf growth 96h 4.15µM*, Pf growth 48h 8.4% and HCV inh 6.7%.
